Among the data in PubChem BioAssay (NCATS) are Potency values, retold here.

For test [1], the target named is Aldehyde dehydrogenase, mitochondrial (Homo sapiens) (UniProt P05091). The test is described as follows: qHTS for Inhibitors of the Aldehyde Dehydrogenase Family (ALDH2) Primary screen (AID 2061308). Note: nearly all actives have a fitted effect of over 55% in size.
The target in test [2] is Retinaldehyde dehydrogenase 3 (Homo sapiens) (UniProt P47895). The test can be described thus: qHTS for Inhibitors of the Aldehyde Dehydrogenase Family (ALDH1A3) Primary screen (AID 2061315). (In general: In qHTS, concentration-response curves come from the screen itself.)

Records with an inconclusive call do not appear. Where a call stands in place of a potency, no number is given. Activity calls are given as the source filed them. Calls come from the whole dose curve; as a rule, active = well fitted curve in the direction sought with a large enough effect; inconclusive = small, poorly fitted or top-dose-only effect, or another doubt; inactive = no such curve, though single readings can be large; an effect the other way counts as inactive or inconclusive.

As for `CNC1CCC(N(Cc2ccc(OC)c(-c3ccc(C#N)cc3)c2)C(=O)c2sc3ccccc3c2Cl)CC1` (stereo unspecified), the Potency entry in test [1] and in test [2] was “inactive” throughout.
Consider `Clc1ccccc1CSc1nc2ncc(Br)cc2[nH]1`, for which the Potency result in test [1] and in test [2] was “inactive” in each case.
As for `Cn1c2cc(C#N)sc2c2cnn(Cc3ccc(F)cc3)c(=O)c21`, the Potency entry in test [1] and in test [2] was “inactive” each time.
Take `N#Cc1c(-c2ccc(OCCOCCOCCNC(=O)CCCC[C@@H]3SC[C@@H]4NC(=O)N[C@@H]43)cc2)no[n+]1[O-]`: the Potency entry in test [1] and in test [2] was “inactive” each time.
Consider `CCOC(=O)c1ccc(NC(=O)CN2CCCCC2)cc1`, for which the Potency result in test [1] and in test [2] was “inactive” throughout.
Turning to `NC(N)=NCCC[C@H](NC(=O)CNC(=O)c1ccccc1)C(=O)Nc1cc(C(F)(F)F)ccc1Cl`, the Potency result in test [1] and in test [2] was “inactive” throughout.
On to `COc1ccc(Cl)cc1C(=O)Nc1nc(-c2ccccc2)cs1`, for which the Potency entry in test [1] and in test [2] was “inactive” throughout.
As for `COc1cc(NC(=O)c2cnn3c(C)cc(C)nc23)cc(OC)c1OC`, the Potency result in test [1] and in test [2] was “inactive” throughout.
For the compound `CNc1oc(-c2cccc3c2OC(F)(F)O3)nc1C#N`, the Potency entry in test [1] and in test [2] was “inactive” throughout.
With `CC(C)(C)Cc1nnc(NC(=O)CSc2ccccc2)s1`, the Potency result in test [1] and in test [2] was “inactive” each time.
`COc1ccc(C2Nc3ccccc3C(=O)N2Cc2ccc(C(F)(F)F)o2)cc1COc1c(C)cccc1C` (stereo unspecified): the Potency entry in test [1] and in test [2] was “inactive” in each case.
`Cn1c2ccsc2c2ncn(Cc3ccc(F)cc3)c(=O)c21`: the Potency result in test [1] and in test [2] was “inactive” in each case.
As for `CCOc1ccc(CCNC(=O)c2cccs2)cc1OCC`, the Potency entry in test [1] and in test [2] was “inactive” throughout.
For `Cc1cc(C)nc(NC(=S)N2CCN(c3cncnc3)CC2)c1`, the Potency entry in test [1] and in test [2] was “inactive” throughout.
For `COc1ccc2nc(-c3ccc(Cl)cc3)sc2c1`, the Potency result in test [1] and in test [2] was “inactive” in each case.
`CC(=O)Nc1sc2c(c1-c1ccc3c(c1)OCO3)CCNC2`: the Potency entry in test [1] and in test [2] was “inactive” each time.
Turning to `O=C(O)c1ccc(CSc2nnc(-c3ccc([S+](=O)([O-])N4CCCC4)cc3)n2-c2ccccc2)cc1`, the Potency entry in test [1] and in test [2] was “inactive” each time.
Consider `O=S1(=O)N=C(Oc2cccc(C(F)(F)F)c2)c2ccccc21`, for which the Potency result in test [1] and in test [2] was “inactive” in each case.
Consider `CC(=O)Nc1cccc(OC2=NS(=O)(=O)c3ccccc32)c1`, for which the Potency entry in test [1] and in test [2] was “inactive” in each case.
On to `COc1cccc(C2c3c(ncn(-c4ccccc4)c3=N)Oc3ccc4ccccc4c32)c1OC` (stereo unspecified), for which the Potency result in test [1] and in test [2] was “inactive” each time.
As to `N#Cc1c(-c2ccc3ccccc3c2)no[n+]1[O-]`, the Potency result in test [1] and in test [2] was “inactive” throughout.
Consider `O=C(NCc1ccc(F)cc1)n1cc(P(=S)(c2ccccc2)c2ccccc2)c2ccccc21`, for which the Potency result in test [1] and in test [2] was “inactive” throughout.
With `O=C(O)c1ccc(O)c2ncc(-c3n[nH]nc3-c3ccccc3)cc12`, the Potency entry in test [1] and in test [2] was “inactive” throughout.
With `Cc1ccc(OCCn2c(CCN(C)C(=O)C3CCCCC3)nc3ccccc32)cc1`, the Potency result in test [1] and in test [2] was “inactive” throughout.
With `O=C(O)c1ccc2c(c1)C(=O)N([C@H](Cc1ccc(O)c(O)c1)C(=O)O)C2=O`, the Potency result in test [1] and in test [2] was “inactive” in each case.
With `Cc1cc2c(s1)c1cnn(Cc3cc(F)ccc3F)c(=O)c1n2C`, the Potency entry in test [1] and in test [2] was “inactive” in each case.
For the compound `CC1=C(C(=O)Nc2ccon2)C(c2ccccc2Br)N=C(Nc2nc3ccccc3o2)N1` (stereo unspecified), the Potency result in test [1] and in test [2] was “inactive” in each case.
As for `N#CN1CCC(NC(=O)c2cccc(F)c2)CC1`, the Potency entry in test [1] and in test [2] was “inactive” in each case.
With `O=Cc1nc(Nc2cc(F)cc(F)c2)nc(NC2CCCC2)n1`, the Potency entry in test [1] and in test [2] was “inactive” each time.
In the case of `N=c1c2c(ccn1-c1ccccc1)Oc1ccc3ccccc3c1C2c1ccccc1` (stereo unspecified), the Potency entry in test [1] and in test [2] was “inactive” each time.
Consider `Cc1ccc(C[C@H](C(=O)O)N2C(=O)c3ccc(C(=O)O)cc3C2=O)c(C)c1`, for which the Potency entry in test [1] and in test [2] was “inactive” throughout.
In the case of `Fc1ccc(-c2nc(-c3ccncc3)nc3ccccc23)cc1F`, the Potency entry in test [1] and in test [2] was “inactive” in each case.
Turning to `O=C1CCCC2=C1C(c1[nH]ncc1Cl)NC(=NCc1ccncc1)N2` (stereo unspecified), the Potency entry in test [1] and in test [2] was “inactive” in each case.
For `COc1cccc(C2c3c(ncn(-c4ccc(Br)cc4)c3=N)Oc3ccc4ccccc4c32)c1` (stereo unspecified), the Potency entry in test [1] and in test [2] was “inactive” each time.
In the case of `COc1cccc(CNc2ccc(S(=O)(=O)Nc3cc(C)on3)cc2)c1O`, the Potency entry in test [1] and in test [2] was “inactive” each time.
Take `Cc1c(P(=S)(c2ccccc2)c2ccccc2)[n+]2ccccc2n1CC(=O)c1ccccc1`: the Potency result in test [1] and in test [2] was “inactive” throughout.
For the compound `O=C(NCc1nnc(-c2cc3ccccc3[nH]2)o1)c1ccccc1`, the Potency result in test [1] and in test [2] was “inactive” throughout.
For `Cc1ccc(C)c(SC2CS(=O)(=O)c3ccccc32)c1` (stereo unspecified), the Potency result in test [1] and in test [2] was “inactive” each time.
`Cc1cc(N[S+](=O)([O-])c2ccc(NC(=O)Cc3ccc(F)c(C(F)(F)F)c3)cc2)no1`: the Potency entry in test [1] and in test [2] was “inactive” throughout.
Take `COc1ccc(C(=O)Nc2nc(-c3ccccc3)cs2)cc1NS(=O)(=O)c1ccc(C)cc1`: the Potency entry in test [1] and in test [2] was “inactive” in each case.
As for `Cc1ccc(-c2cc(C(=O)Nc3ccc(S(=O)(=O)NCc4nccs4)cc3)c3ccccc3n2)cc1C`, the Potency result in test [1] and in test [2] was “inactive” each time.
`COc1ccc(Br)cc1S(=O)(=O)N1CCN(S(=O)(=O)c2ccc3c(c2)OCCO3)CC1`: the Potency entry in test [1] and in test [2] was “inactive” in each case.
As for `COc1cccc(C2c3c(ncn(-c4cccc(Cl)c4)c3=N)Oc3ccc4ccccc4c32)c1` (stereo unspecified), the Potency result in test [1] and in test [2] was “inactive” throughout.
